Binding signal data for one sequence are collected here from article PMC7862700, “An all-to-all approach to the identification of sequence-specific readers for epigenetic DNA modifications on cytosine”.

Holding throughout (test): DAPPL (digital affinity profiling via proximity ligation, sequencing); 10 mM Tris-HCl pH 7.5, 50 mM NaCl, 1 mM DTT, 4% glycerol, room temperature, 30 min; GST-TFs on glutathione beads, 16-mer random dsDNA library, 0.1% formaldehyde crosslink after washing; high values mean tight binding
One assay concerns the target T1, FLI1 (Homo sapiens, UniProt Q01543 1-452).
T1 sequence: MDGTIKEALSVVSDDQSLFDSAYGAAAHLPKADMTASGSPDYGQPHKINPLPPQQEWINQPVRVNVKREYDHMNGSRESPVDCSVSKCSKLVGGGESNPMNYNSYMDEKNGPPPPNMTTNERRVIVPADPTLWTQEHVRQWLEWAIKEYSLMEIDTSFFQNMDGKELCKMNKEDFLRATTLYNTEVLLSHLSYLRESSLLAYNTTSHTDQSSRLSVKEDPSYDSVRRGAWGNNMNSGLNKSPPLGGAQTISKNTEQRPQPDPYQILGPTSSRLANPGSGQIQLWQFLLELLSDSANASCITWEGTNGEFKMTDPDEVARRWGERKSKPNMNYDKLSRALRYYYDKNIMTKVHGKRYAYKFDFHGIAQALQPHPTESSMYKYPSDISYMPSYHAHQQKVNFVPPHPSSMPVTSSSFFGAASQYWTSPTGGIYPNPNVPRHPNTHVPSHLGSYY
The note with it: protein: recombinant; tags: N-terminal GST; dsDNA, one strand shown. Put shortly: (§1)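 In yeast, human transcription factors were expressed with a GST fusion, then pulled down on glutathione beads and given DNA barcodes. Pooled with a tag-only sample, they were exposed to 200 nmole of a 16-mer random double-stranded DNA library (Tris/NaCl/DTT/glycerol buffer, room temperature, 30 min), washed, crosslinked with 0.1% formaldehyde, proximity-ligated using BsaI/T4 ligase for 1 h at 37 °C, PCR-amplified and read on an Illumina NextSeq500. Each hexamer's frequency of reads for a factor, divided by the matching frequency for the tag-only sample, gives the binding signal.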

For a further assay, the target named is T2, ELK1 (Homo sapiens, UniProt P19419 1-428).
T2 sequence: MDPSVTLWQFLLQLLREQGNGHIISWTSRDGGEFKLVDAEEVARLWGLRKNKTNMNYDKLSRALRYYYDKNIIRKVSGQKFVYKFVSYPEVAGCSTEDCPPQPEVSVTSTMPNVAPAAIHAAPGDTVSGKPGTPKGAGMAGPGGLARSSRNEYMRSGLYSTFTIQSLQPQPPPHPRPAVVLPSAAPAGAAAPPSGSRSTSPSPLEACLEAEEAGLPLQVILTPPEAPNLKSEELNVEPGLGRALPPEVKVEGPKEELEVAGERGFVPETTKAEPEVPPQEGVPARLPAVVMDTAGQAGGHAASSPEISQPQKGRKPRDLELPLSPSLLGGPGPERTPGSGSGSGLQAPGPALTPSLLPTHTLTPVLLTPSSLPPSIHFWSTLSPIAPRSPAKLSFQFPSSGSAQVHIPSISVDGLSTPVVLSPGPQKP
The conditions noted are these: protein: recombinant; tags: N-terminal GST; dsDNA, one strand shown. Put shortly:
as §1

The next assay concerns the target T3, GABPA (Homo sapiens, UniProt Q06546 1-454).
T3 sequence: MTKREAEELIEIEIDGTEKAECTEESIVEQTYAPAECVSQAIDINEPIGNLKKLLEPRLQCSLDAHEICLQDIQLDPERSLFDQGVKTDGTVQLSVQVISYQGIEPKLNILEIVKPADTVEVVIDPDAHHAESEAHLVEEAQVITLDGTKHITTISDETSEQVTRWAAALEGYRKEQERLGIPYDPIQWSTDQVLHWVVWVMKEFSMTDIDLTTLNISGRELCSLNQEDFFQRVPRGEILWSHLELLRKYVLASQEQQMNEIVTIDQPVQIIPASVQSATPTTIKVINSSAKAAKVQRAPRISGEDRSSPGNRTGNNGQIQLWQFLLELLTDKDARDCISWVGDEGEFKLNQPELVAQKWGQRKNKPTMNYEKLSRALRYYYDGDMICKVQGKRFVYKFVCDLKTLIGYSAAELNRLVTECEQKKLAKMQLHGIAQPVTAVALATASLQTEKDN
The conditions noted are these: protein: recombinant; tags: N-terminal GST; dsDNA, one strand shown. The method, boiled down:
as §1

The target of a further assay is T4, ERG (Homo sapiens, UniProt P11308 1-479).
T4 sequence: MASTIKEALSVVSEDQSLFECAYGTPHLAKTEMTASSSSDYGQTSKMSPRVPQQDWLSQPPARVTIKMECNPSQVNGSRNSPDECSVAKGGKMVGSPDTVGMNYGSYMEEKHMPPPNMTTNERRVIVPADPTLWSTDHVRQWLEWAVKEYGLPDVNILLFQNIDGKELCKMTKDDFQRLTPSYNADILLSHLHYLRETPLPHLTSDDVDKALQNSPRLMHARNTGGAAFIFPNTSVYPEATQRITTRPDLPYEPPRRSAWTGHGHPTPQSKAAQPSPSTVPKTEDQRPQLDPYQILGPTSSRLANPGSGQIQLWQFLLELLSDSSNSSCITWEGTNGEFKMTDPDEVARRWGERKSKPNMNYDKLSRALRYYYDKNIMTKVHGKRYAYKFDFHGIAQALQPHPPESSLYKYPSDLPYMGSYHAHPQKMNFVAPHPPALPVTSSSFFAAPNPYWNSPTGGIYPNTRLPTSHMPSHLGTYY
The conditions noted are these: protein: recombinant; tags: N-terminal GST; dsDNA, one strand shown. The method, boiled down:
as §1

For a further assay, the target named is ELF1 (Homo sapiens, UniProt P32519 1-619). The note with it: protein: recombinant; tags: N-terminal GST; dsDNA, one strand shown. Put shortly:
as §1

In a further assay the target is T5, EHF (Homo sapiens, UniProt Q9NZC4 1-300).
T5 sequence: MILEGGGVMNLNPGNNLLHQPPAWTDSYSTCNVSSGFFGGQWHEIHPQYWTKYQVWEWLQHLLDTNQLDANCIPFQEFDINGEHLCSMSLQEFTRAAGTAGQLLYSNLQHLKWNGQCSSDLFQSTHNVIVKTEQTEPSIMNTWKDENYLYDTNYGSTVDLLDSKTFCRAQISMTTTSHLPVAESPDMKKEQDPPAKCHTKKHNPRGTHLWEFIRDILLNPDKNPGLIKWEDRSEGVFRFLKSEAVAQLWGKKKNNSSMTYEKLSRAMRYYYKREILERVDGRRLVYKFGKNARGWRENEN
The note with it: protein: recombinant; tags: N-terminal GST; dsDNA, one strand shown. The method, boiled down: as §1

For another assay, the target named is SPI1 (Homo sapiens, UniProt P17947 1-270). The note with it: protein: recombinant; tags: N-terminal GST; dsDNA, one strand shown. The method, boiled down:
as §1

The next assay has as its target SPIB (Homo sapiens, UniProt Q01892 1-262). The note with it: protein: recombinant; tags: N-terminal GST; dsDNA, one strand shown. Put shortly:
as §1

Another assay has as its target T6, ELK3 (Homo sapiens, UniProt P41970 1-407).
T6 sequence: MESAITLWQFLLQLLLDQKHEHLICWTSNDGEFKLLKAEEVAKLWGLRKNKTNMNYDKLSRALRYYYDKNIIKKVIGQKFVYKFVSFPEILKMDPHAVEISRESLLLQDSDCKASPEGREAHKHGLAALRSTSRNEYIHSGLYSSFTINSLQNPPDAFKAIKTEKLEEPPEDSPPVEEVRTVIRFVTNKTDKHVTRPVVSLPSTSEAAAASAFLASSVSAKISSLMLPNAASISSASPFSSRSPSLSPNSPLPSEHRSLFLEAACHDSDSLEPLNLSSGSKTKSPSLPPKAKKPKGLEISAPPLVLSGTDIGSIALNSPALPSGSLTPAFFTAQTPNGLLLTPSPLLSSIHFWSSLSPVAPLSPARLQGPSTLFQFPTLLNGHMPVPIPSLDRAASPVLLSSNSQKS
The conditions noted are these: protein: recombinant; tags: N-terminal GST; dsDNA, one strand shown. The method, boiled down:
as §1

Another assay concerns the target T7, FEV (Homo sapiens, UniProt Q99581 1-238).
T7 sequence: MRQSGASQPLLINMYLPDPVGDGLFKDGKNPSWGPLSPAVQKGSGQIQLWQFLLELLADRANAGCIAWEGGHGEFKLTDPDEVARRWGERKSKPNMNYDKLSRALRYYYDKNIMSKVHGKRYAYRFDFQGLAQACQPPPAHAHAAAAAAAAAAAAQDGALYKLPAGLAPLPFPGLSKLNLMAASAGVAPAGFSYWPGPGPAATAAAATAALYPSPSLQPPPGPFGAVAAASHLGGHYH
The conditions noted are these: protein: recombinant; tags: N-terminal GST; dsDNA, one strand shown. Put shortly:
as §1

For the next assay, the target named is ETV5 (Homo sapiens, UniProt P41161 1-510). The note with it: protein: recombinant; tags: N-terminal GST; dsDNA, one strand shown. The method, boiled down:
as §1

The target in a further assay is HSF1 (Homo sapiens, UniProt Q00613 1-529). The conditions noted are these: protein: recombinant; tags: N-terminal GST; chain copies: 3; dsDNA, one strand shown. Put shortly: as §1
HSF1, sequence (Q00613 whole entry): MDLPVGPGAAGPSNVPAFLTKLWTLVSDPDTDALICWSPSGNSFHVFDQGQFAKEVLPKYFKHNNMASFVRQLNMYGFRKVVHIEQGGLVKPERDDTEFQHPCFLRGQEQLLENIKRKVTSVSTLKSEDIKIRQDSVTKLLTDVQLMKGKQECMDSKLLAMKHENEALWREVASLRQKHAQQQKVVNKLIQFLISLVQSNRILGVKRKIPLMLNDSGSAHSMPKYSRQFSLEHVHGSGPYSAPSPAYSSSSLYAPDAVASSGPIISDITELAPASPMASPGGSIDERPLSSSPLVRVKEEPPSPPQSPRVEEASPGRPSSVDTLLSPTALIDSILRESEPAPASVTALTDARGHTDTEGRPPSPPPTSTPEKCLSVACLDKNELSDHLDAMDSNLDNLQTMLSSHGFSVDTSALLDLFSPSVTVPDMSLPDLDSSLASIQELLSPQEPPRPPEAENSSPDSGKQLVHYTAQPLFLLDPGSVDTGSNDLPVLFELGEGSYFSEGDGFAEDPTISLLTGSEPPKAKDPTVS
A further assay has as its target T8, SPIC (Homo sapiens, UniProt Q8N5J4 1-248).
T8 sequence: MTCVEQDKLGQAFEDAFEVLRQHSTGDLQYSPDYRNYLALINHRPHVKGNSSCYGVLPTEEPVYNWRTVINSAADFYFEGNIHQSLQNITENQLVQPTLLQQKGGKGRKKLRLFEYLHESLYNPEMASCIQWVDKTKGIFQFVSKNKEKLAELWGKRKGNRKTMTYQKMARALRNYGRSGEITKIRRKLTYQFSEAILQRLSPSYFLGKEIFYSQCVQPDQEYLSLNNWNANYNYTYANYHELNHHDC
The note with it: protein: recombinant; tags: N-terminal GST; dsDNA, one strand shown. Put shortly: as §1

Another assay has as its target ELF4 (Homo sapiens, UniProt Q99607 1-663). The conditions noted are these: protein: recombinant; tags: N-terminal GST; dsDNA, one strand shown. Put shortly: as §1
Another assay deals with T9, ELK4 (Homo sapiens, UniProt P28324-2 1-405).
T9 sequence: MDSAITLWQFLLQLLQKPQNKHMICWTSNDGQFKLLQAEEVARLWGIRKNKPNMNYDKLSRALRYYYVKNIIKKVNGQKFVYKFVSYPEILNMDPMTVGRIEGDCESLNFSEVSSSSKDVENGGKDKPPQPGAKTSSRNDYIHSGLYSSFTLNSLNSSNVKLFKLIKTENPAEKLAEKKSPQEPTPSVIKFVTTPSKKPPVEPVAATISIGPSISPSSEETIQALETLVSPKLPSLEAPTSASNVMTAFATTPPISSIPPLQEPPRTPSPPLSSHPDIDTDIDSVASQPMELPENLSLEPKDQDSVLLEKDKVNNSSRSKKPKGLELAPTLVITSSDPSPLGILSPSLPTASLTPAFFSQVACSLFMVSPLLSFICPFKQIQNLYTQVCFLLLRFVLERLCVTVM
The note with it: protein: recombinant; tags: N-terminal GST; dsDNA, one strand shown. The method, boiled down:
as §1

Another assay has as its target T10, ETV2 (Homo sapiens, UniProt O00321 1-342).
T10 sequence: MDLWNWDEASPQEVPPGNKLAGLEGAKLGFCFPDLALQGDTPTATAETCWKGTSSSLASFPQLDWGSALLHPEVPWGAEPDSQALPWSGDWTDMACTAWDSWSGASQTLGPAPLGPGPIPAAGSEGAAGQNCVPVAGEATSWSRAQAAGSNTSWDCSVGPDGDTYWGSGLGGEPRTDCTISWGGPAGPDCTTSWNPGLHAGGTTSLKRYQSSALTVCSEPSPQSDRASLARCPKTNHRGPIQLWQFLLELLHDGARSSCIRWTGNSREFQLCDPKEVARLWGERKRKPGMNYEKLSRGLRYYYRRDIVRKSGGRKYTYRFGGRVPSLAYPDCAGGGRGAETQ
The conditions noted are these: protein: recombinant; tags: N-terminal GST; dsDNA, one strand shown. Put shortly: as §1

The next assay addresses T11, ELF3 (Homo sapiens, UniProt P78545 1-371).
T11 sequence: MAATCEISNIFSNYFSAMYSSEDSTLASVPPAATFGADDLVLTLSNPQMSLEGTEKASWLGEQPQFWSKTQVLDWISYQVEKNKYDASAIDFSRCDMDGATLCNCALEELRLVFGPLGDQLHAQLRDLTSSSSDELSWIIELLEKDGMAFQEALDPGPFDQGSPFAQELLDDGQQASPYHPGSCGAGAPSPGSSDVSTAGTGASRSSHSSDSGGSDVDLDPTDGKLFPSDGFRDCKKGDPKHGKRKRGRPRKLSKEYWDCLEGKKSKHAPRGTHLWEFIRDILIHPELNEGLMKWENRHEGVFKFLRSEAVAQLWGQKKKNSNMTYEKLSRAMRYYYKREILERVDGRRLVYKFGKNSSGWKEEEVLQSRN
The conditions noted are these: protein: recombinant; tags: N-terminal GST; dsDNA, one strand shown. The method, boiled down: as §1

The next assay addresses CRX (Homo sapiens, UniProt O43186 1-299). The note with it: protein: recombinant; tags: N-terminal GST; dsDNA, one strand shown. The method, boiled down:
as §1

A further assay concerns the target ETV1 (Homo sapiens, UniProt P50549 1-477). The conditions noted are these: protein: recombinant; tags: N-terminal GST; dsDNA, one strand shown. Put shortly: as §1

ETV1, sequence (P50549 whole entry): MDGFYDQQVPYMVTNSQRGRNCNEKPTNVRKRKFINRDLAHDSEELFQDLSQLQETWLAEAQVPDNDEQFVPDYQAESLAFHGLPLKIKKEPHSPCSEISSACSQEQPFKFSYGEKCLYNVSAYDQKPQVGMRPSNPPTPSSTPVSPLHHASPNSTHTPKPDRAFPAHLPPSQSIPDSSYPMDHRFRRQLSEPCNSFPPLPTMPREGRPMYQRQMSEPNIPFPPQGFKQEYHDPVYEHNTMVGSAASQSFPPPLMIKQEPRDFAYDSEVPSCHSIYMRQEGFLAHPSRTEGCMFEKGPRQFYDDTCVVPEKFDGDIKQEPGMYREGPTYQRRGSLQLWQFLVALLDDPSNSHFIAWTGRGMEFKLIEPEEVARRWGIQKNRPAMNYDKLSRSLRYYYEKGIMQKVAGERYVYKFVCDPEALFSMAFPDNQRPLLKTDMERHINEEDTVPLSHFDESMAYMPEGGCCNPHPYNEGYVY
SPIB, sequence (Q01892 whole entry): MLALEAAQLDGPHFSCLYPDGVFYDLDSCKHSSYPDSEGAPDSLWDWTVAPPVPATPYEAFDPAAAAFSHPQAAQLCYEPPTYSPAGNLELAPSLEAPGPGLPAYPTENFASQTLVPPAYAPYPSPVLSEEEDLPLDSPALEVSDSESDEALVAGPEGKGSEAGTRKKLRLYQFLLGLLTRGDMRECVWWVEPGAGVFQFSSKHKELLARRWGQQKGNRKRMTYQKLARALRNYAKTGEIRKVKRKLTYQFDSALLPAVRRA
CRX, sequence (O43186 whole entry): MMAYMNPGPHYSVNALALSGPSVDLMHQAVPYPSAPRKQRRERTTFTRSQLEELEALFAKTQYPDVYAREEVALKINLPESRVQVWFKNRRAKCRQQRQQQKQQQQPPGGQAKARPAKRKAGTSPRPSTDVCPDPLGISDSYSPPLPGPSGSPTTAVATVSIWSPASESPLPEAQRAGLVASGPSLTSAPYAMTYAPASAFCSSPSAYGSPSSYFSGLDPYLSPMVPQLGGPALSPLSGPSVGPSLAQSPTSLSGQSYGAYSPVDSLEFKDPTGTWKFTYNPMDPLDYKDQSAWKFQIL
ELF1, sequence (P32519 whole entry): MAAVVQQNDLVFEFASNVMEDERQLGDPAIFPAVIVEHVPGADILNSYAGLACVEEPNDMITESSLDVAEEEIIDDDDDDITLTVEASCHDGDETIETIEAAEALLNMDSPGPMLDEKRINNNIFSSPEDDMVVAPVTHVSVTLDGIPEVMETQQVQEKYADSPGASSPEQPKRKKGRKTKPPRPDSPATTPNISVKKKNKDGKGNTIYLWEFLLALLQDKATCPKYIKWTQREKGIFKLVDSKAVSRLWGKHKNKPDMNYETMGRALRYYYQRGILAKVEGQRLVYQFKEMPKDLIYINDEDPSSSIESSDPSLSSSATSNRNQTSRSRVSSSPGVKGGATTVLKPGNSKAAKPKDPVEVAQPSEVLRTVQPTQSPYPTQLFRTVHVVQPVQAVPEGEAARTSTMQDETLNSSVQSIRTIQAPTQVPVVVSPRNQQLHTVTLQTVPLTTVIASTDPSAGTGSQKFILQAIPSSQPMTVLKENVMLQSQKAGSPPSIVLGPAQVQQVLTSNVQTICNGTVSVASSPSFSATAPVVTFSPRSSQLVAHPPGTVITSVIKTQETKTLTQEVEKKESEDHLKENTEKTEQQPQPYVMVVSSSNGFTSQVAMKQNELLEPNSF
ELF4, sequence (Q99607 whole entry): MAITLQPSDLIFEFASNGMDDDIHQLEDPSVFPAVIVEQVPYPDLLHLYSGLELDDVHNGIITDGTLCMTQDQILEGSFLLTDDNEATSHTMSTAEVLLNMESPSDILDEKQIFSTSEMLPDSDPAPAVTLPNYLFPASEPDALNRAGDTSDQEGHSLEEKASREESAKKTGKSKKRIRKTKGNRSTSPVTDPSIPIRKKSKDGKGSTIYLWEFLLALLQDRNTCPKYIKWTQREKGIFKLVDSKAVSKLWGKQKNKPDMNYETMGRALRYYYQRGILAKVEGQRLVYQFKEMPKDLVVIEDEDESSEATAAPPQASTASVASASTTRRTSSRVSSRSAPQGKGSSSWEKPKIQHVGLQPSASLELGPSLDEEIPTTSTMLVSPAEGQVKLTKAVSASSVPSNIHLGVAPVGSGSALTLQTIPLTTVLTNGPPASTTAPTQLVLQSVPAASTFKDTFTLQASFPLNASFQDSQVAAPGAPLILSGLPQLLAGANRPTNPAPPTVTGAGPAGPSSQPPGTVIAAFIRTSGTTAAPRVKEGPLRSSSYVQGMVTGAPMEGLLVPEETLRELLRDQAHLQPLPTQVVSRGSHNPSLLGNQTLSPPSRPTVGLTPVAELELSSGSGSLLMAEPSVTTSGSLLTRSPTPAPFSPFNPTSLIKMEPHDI
ETV5, sequence (P41161 whole entry): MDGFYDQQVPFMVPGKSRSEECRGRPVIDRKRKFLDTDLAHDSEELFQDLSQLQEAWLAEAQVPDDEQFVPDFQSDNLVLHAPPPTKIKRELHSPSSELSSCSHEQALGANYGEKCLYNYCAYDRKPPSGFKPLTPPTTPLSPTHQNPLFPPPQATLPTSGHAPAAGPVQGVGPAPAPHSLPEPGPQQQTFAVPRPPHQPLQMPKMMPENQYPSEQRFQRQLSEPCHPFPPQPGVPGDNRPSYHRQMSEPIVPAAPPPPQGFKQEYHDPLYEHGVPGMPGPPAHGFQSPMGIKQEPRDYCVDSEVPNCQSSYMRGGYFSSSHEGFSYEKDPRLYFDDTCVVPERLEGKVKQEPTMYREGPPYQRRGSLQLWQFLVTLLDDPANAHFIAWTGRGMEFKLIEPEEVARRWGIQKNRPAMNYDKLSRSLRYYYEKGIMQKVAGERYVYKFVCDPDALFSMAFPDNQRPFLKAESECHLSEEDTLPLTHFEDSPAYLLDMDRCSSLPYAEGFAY

On to ATGTAT, for which the binding signal in the assay with FLI1 is 1.34 fold enrichment (6-mer frequency, TF over GST control); with ELK1, 1.32 fold enrichment (6-mer frequency, TF over GST control); in the assay with GABPA, 1.27 fold enrichment (6-mer frequency, TF over GST control); with ERG, 1.35 fold enrichment (6-mer frequency, TF over GST control); with ELF1 it was 1.3 fold enrichment (6-mer frequency, TF over GST control); in the assay with EHF it was 1.28 fold enrichment (6-mer frequency, TF over GST control). Moreover, the binding signal with SPI1 is 1.28 fold enrichment (6-mer frequency, TF over GST control); with SPIB, 1.32 fold enrichment (6-mer frequency, TF over GST control); with ELK3, 1.36 fold enrichment (6-mer frequency, TF over GST control); in the assay with FEV, 1.31 fold enrichment (6-mer frequency, TF over GST control); with ETV5 it was 1.33 fold enrichment (6-mer frequency, TF over GST control); with HSF1, 1.18 fold enrichment (6-mer frequency, TF over GST control). For the same sequence, the binding signal with SPIC was 1.25 fold enrichment (6-mer frequency, TF over GST control); with ELF4 it was 1.43 fold enrichment (6-mer frequency, TF over GST control); in the assay with ELK4, 1.57 fold enrichment (6-mer frequency, TF over GST control); in the assay with ETV2, 1.3 fold enrichment (6-mer frequency, TF over GST control); with ELF3 it was 1.35 fold enrichment (6-mer frequency, TF over GST control); in the assay with CRX it was 1.24 fold enrichment (6-mer frequency, TF over GST control). Also, the binding signal in the assay with ETV1 was 1.42 fold enrichment (6-mer frequency, TF over GST control).
